# Source: PubChem BioAssay (EPA / NIEHS)
# Results filed as inconclusive are left out. Activity calls are given as the source filed them. How the source made its calls, unless noted: active means hit-call score of the fitted dose curve at least 0.9, where 1 is the maximum; inactive means score below 0.9.
# Columns and labels:
# [1] = CCTE_Mundy_HCI_iCellGluta_NOG_NeuriteLength: CCTE's Neurite Outgrowth Assay in iCellGluta cells for Neurite Length, Mundy Lab (AID 2284318; active means hit-call score of the fitted dose curve at least 0.9, where 1 is the maximum)
# Summary of the method: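 Automated high-content imaging of betaIII-tubulin (Alexa Fluor-488) and Hoechst-stained cells gave neurite length, normalized to the DMSO baseline.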
# TTR (gene 7276) = experiment: CCTE_GLTED_hTTR_0.5uM: CCTE's human Transthyretin (hTTR) Inhibition Assay, with 0.5uM TTR, Great Lakes Toxicology and Ecology Division (GLTED) Lab (AID 2284320)
# Description: CCTE_GLTED_hTTR is a cell-free, single-readout assay designed to test the chemicals' ability to displace T4 from the human transthyretin (TTR) protein. TTR (at 0.125uM or 0.5uM) is incubated in presence of test chemical for 2 hours during which disrupting chemicals displace ANSA from the TTR protein. Results read fluorescence at 380 excitation and 475 emission.CCTE_GLTED_hTTR_0.5uM is the assay component measured from the CCTE_GLTED_hTTR assay. It is designed to make measurements of fluorescent polarization, using a form of binding reporter, as detected with Fluorescence signals by Fluorescence technology.Data from the assay component CCTE_GLTED_hTTR_0.5uM was analyzed at the assay endpoint CCTE_GLTED_hTTR_0.5uM in the positive analysis fitting direction relative to DMSO as the negative control and baseline of activity. Using a type of binding reporter, loss-of-signal activity can be used to understand a chemical's ability to displace T4 from transthyretin. To generalize the intended target to other relatable targets, this assay endpoint is annotated to the 'transporter' intended target family, where the subfamily is 'hormone carrier protein'.
# [2] = CCTE_Deisenroth_5AR_NBTE_donor: CCTE's 5alpha-reductase NanoBRET Target Engagement Assay […], Deisenroth Lab (AID 2284319); conditions: actives raise or lower the signal
# Description: CCTE_Deisenroth_5AR NBTE (5alpha-reductase NanoBRET Target Engagement Assay) is a cell-based, single-readout assay that uses HEK293T, a human kidney cell line, with measurements taken at 5 hours after chemical dosing in a 384 well plate. This assay includes a primary and secondary screen as well as an autofluorscence screen.CCTE_Deisenroth_5AR NBTE_donor is one of four assay components measured from the CCTE_Deisenroth_5AR NBTE assay. It is designed to make measurements of donor luminescence, as detected by bioluminescence intensity emission signals using spectrometry technology.Data from the assay component CCTE_Deisenroth_5AR NBTE_donor was analyzed into 1 assay endpoint. This assay endpoint, CCTE_Deisenroth_5AR NBTE_donor, was analyzed with bidirectional fitting relative to DMSO as the negative control and baseline of activity. Using a type of inducible reporter, gain or loss-of-signal activity can be used to understand changes in the donor luminescence as related to 5alpha-reductase catalytic function. Furthermore, this assay endpoint can be referred to as a secondary readout, because this assay has produced multiple assay endpoints where this one serves an artifact detection function.
# For transient expression of the SRD5A2-NanoLuc fusion protein, HEK293T cells are reverse transfected with pNLF1-C-SRD5A2 expression vector and incubated for 20 hours to facilitate fusion protein expression. For assay setup, 384-well non-binding surface (NBS) microplates are pre-dispensed with test chemical across an 8-point concentration series (10 nM - 29.9 uM) with two technical replicates per run. Cell suspensions are dispensed into the microplates and incubated with test chemical for a duration of three hours. Following pre-incubation with test chemical, the testosterone tracer is dispensed into each well and incubated an additional two hours. The total incubation period with test chemical is five hours, with testosterone tracer added the final two hours to reach target engagement equilibrium. For the NanoBRET endpoint measurements, a solution of Nano-Glo substrate and extracellular NanoLuc inhibitor solution is added to each test well and immediately scanned on a plate reader configured with multichromatic emission settings for donor luminescence ([…]) and acceptor fluorescence ([…]). DMSO solvent controls are included as baseline control. Plate-matched samples are run with mock tracer conditions or testosterone tracer to discriminate any potential non-specific substrate interference.
# [3] = CCTE_Deisenroth_5AR_NBTE_acceptor: CCTE's 5alpha-reductase NanoBRET Target Engagement Assay - Autofluorescence Screen, Deisenroth Lab (AID 2284321); conditions: actives raise or lower the signal;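 further: compound fluorescence in the acceptor channel under 460 nm excitation flags autofluorescence artifacts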
# Summary of the method: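 HEK293T cell-based NanoBRET assay read 5 h after dosing; this acceptor channel serves as an autofluorescence artifact screen. Chemicals at nominal 100 uM were scanned in three independent runs (n=3), excitation 460 nm. Fitting was bidirectional versus DMSO baseline.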
# SRD5A2 (gene 6716) = experiment: CCTE_Deisenroth_5AR_NBTE_ratio: CCTE's 5alpha-reductase NanoBRET Target Engagement Assay - Ratio, Deisenroth Lab (AID 2284322); conditions: actives raise or lower the signal
# Summary of the method: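 Reverse-transfect HEK293T with pNLF1-C-SRD5A2, express 20 h. Pre-incubate cells with chemical 3 h (8-point series, 10 nM - 29.9 uM, duplicate). Add testosterone tracer, 2 h more. Add substrate/inhibitor, read donor and acceptor emission.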
# [4] = TAMU_PeakParms_SingleDonor1434_Asystole: Texas A&M University (TAMU) 1.5-hr Human Induced Pluripotent Stem Cell (iPSC)-derived Cardiomyocytes Calcium (Ca+2) Flux Assay for Cardiotoxicity: Asystole (quiescence of beating) (AID 2284328; active means hit-call score of the fitted dose curve at least 0.9, where 1 is the maximum)
# Summary of the method: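 Donor 1434 iPSC-cardiomyocytes exposed 90 min at 37C, 5% CO2, to 0.2, 1, 10 and 100 uM in 0.5% DMSO. Ca2+ dye fluorescence gave average peak frequency; POD is EC95, a 95% beat-rate drop versus controls.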
# [5] = tested on: Brachyury (BRA) Protein Expression, Deisenroth Lab, TBXT (gene 6862); experiment: CCTE_Deisenroth_DEVTOX-GLR_legacy_Bra: (Legacy) CCTE's DevTox GLR-Endo Assay Evaluation of Brachyury (BRA) Protein Expression, Deisenroth Lab (AID 2284329)
# Summary of the method: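 RUES2-GLR human pluripotent cells are differentiated for 48 h and receive two chemical exposures 24 h apart, at 10 concentrations from 1 nM to 200 uM. Cells are fixed, nuclei stained and imaged. Bra+ cells are those with mean Bra intensity over 5x BMAD above the pluripotent control median, expressed as a percentage of cell count, after subtracting the 0.2% DMSO control median.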
# IYD (gene 389434) = experiment: CCTE_GLTED_hIYD: CCTE's human Iodotyrosine Deiodinase (xIYD) Inhibition Assay, Great Lakes Toxicology and Ecology Division (GLTED) Lab (AID 2284317; active means hit-call score of the fitted dose curve at least 0.9, where 1 is the maximum;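 further: cell-free human IYD enzyme made in baculovirus insect cells; iodide freed from monoiodotyrosine measured by cerium arsenite color change at 420 nm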)
# Summary of the method: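 First, recombinant human IYD (baculovirus-insect cells), MIT and chemical incubated 3 h. Next, iodide isolated on Dowex. Finally, Sandell-Kolthoff rate read at 420 nm, with platewise normalization to MNT and solvent controls.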
# [6] = VALA_MIGHUV2_WoundArea: VALA Sciences human Umbilical Vein Endothelial Cell Migration (MIGHUV) Assay, Area of Scratch Wound after Recovery (AID 2284316; active means hit-call score of the fitted dose curve at least 0.9, where 1 is the maximum)
# Summary of the method: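 HUVEC seeded at 9000 cells/well, scratched after 24 h; test chemical added within 30 min, 6-point concentration response in triplicate (0.1% DMSO vehicle). After 24 h wound recovery, cells fixed and Hoechst-stained nuclei in wound area imaged; Cytochalasin D reference control.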
# [7] = VALA_TUBHUV_Antagonist_TubuleLength: VALA Sciences human Umbilical Vein Endothelial Tubule Formation (TUBHUV) Antagonism Assay (AID 2284325; active means hit-call score of the fitted dose curve at least 0.9, where 1 is the maximum)
# Summary of the method: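 HUVEC–HDF co-culture (1:3) pre-grown 3 days with 10 ng/ml VEGF, then 3 days with compound plus VEGF. Fixed, nuclear and CD31 stained; total tubule length by imaging versus 0.1% DMSO; suramin 100 uM positive control.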
structure (smiles),measurement,setting,value
O=C(O)C=CC(F)(C(F)(F)F)C(F)(F)F,outcome,[1],inactive
same,AC50,TTR (gene 7276),9.44 µM (active)
c1ccc2c(c1)Nc1ccccc1S2,outcome,[2],inactive
same,outcome,[3],inactive
same,AC50,SRD5A2 (gene 6716),23.7 µM (active)
CC(C)(C)c1ccccc1OP(=O)(Oc1ccccc1)Oc1ccccc1,outcome,[4],inactive
O=C(O)C(F)(F)OC(F)(F)C(F)(F)OC(F)(F)C(=O)O,outcome,[1],inactive
same,AC50,TTR (gene 7276),0.746 µM (active)
CCCCC(CC)COP(=O)(Oc1ccccc1)Oc1ccccc1 (configuration not stated),outcome,[4],inactive
OCC(F)(F)OC(F)(F)C(F)(F)OC(F)(F)C(F)(F)OC(F)(F)F,AC50,TTR (gene 7276),51.7 µM (active)
CCOP(=S)(OCC)SCSCC,outcome,[1],inactive
same,outcome,[2],inactive
same,outcome,[3],inactive
same,outcome,SRD5A2 (gene 6716),inactive
O=P1(N(CCCl)CCCl)NCCCO1 (configuration not stated),outcome,[5],inactive
CCCN(CCC)c1c([N+](=O)[O-])cc(C(C)C)cc1[N+](=O)[O-],outcome,[2],inactive
same,outcome,[3],inactive
same,outcome,SRD5A2 (gene 6716),inactive
CC1(C)CN=C(NN=C(/C=C/c2ccc(C(F)(F)F)cc2)/C=C/c2ccc(C(F)(F)F)cc2)NC1,AC50,[2],50 µM (active)
same,AC50,[3],50 µM (active)
same,AC50,SRD5A2 (gene 6716),50 µM (active)
OCC(F)(F)OC(F)(F)C(F)(F)OC(F)(F)C(F)(F)OC(F)(F)CO,AC50,TTR (gene 7276),9.52 µM (active)
O=C(O)C1C(C(=O)O)C2(Cl)C(Cl)=C(Cl)C1(Cl)C2(Cl)Cl (configuration not stated),outcome,[2],inactive
same,outcome,[3],inactive
same,outcome,SRD5A2 (gene 6716),inactive
CCCCCCCc1ccc(O)cc1,AC50,IYD (gene 389434),52.4 µM (active)
CCCCc1ccc(O)cc1,outcome,IYD (gene 389434),inactive
Cc1ccc(N)cc1N,outcome,[6],inactive
same,outcome,[7],inactive
O=S(=O)(F)C(F)(F)C(F)(F)C(F)(F)C(F)(F)C(F)(F)C(F)(F)C(F)(F)C(F)(F)F,AC50,TTR (gene 7276),55 µM (active)
O=C(O)C(F)(OC(F)(F)C(F)(F)C(F)(F)F)C(F)(F)F (configuration not stated),outcome,[1],inactive
O=C(O)C(F)(F)OC(F)(F)C(F)(F)OC(F)(F)F,outcome,[1],inactive
same,AC50,TTR (gene 7276),3.59 µM (active)
ClC1=C(Cl)C2(Cl)C3C(Cl)C(Cl)CC3C1(Cl)C2(Cl)Cl (configuration not stated),outcome,[2],inactive
same,outcome,[3],inactive
same,outcome,SRD5A2 (gene 6716),inactive
OCC(F)(F)OC(F)(F)C(F)(F)OC(F)(F)CO,AC50,TTR (gene 7276),40.1 µM (active)
COC(=O)C(F)(F)C(F)(F)OC(F)(C(F)(F)F)C(F)(F)OC(F)=C(F)F (configuration not stated),AC50,TTR (gene 7276),0.977 µM (active)
O=c1ssc(Cl)c1Cl,outcome,IYD (gene 389434),inactive
CO/N=C(/C(=O)OC)c1ccccc1COc1ccccc1C,AC50,[1],19.7 µM (active)
O=P(Oc1ccccc1)(Oc1ccccc1)Oc1ccccc1,outcome,[4],inactive
CCOc1ccc(C(C)(C)COCc2cccc(Oc3ccccc3)c2)cc1,outcome,[1],inactive
O=P(OCC(Br)CBr)(OCC(Br)CBr)OCC(Br)CBr (configuration not stated),outcome,[2],inactive
same,outcome,[3],inactive
same,AC50,SRD5A2 (gene 6716),26.8 µM (active)
CCC1(c2ccccc2)C(=O)N=C(O)NC1=O (configuration not stated),outcome,[4],inactive
C=CC(=O)OCC(F)(F)C(F)F,AC50,TTR (gene 7276),56.8 µM (active)
